PubChem BioAssay AID1159580 (chemical genetic matrix, 2015)
Screen size: about 5,500 compounds; about 2,000 (36%) were called active. Another 18% or so got no clear call; they are omitted. Cut-off read from the data, not from the text of the source: active = normalized growth mostly below about 0.91 (no sharp cut-off); inconclusive = no clear call, values can overlap the other calls; inactive = mostly above about 0.92. Some of the results follow.

Test: chemical genetic growth profiling, strain panel (AID 1159580);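 note: tested at 20 µM; growth read once vehicle control cultures reached saturation at 30 °C; 1 = growth at the plate median or of vehicle wells; lower values mean less growth of the strain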
Conditions: S. cerevisiae deletion strains, growth OD

Measured: normalized growth

N[C@@H](C(=O)O)c1ccccc1
inactive: locus YAL013W, strain DEP1, stronger effect = lower value 1 | locus YBR229C, strain ROT2, stronger effect = lower value 1 | locus YDL101C, strain DUN1, stronger effect = lower value 1.01 | locus YDR150W, strain NUM1, stronger effect = lower value 0.997 | locus YEL061C, strain CIN8, stronger effect = lower value 1 | locus YGR078C, strain PAC10, stronger effect = lower value 0.998 | locus YHR030C, strain SLT2, stronger effect = lower value 0.927 | locus YHR087W, strain rtc3, stronger effect = lower value 0.998 | locus YJR043C, strain POL32, stronger effect = lower value 1.01 | locus YJR075W, strain HOC1, stronger effect = lower value 0.992 | locus YLR039C, strain RIC1, stronger effect = lower value 0.981 | locus YLR058C, strain SHM2 (second series), stronger effect = lower value 0.992 | locus YLR085C, strain ARP6, stronger effect = lower value 1.04 | locus YLR262C, strain YPT6, stronger effect = lower value 0.954 | locus YML094W, strain GIM5, stronger effect = lower value 1.03 | locus YMR219W, strain ESC1, stronger effect = lower value 1 | locus YMR263W, strain SAP30, stronger effect = lower value 0.987 | locus YNL128W, strain TEP1, stronger effect = lower value 0.985 | locus YNL153C, strain GIM3, stronger effect = lower value 0.999 | locus YNL298W, strain CLA4 (second series), stronger effect = lower value 1.02 | locus YNL322C, strain KRE1, stronger effect = lower value 1.01 | locus YNR030W, strain Alg12, stronger effect = lower value 1.03 | locus YPL055C, strain LGE1, stronger effect = lower value 0.996 | locus YPL241C, strain CIN2, stronger effect = lower value 1.02 | locus YPR135W, strain CTF4, stronger effect = lower value 0.974
